An excerpt weighted towards active compounds, which were near 21% of everything screened.
Shiga toxin inh: Shiga toxin inhibition; Vero cells, Shiga toxin protein synthesis inhibition reporter; inhibition, % at 38.7 µM; 9.2% of 290,000 active; AID 2315; in the data active = inhibition mostly above about 28%, no sharp cut-off; inactive = mostly below about 43%; note: 0% is about no effect
Pf growth 96h: inhibits malaria parasite growth, 96 h; Potency, µM (highest dose often 28.7 µM), for inactives: at the top dose activity change, negative = inhibition, actives largely listed as inhibitors; P. falciparum luciferase reporter growth, 96 h; 6.9% of 320,000 active; note: potency is the fitted concentration of half-maximal effect; % is set by controls: 0 for no effect and ±100 for the full control effect
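96 h incubation, 37 C, 5% CO2, of luciferase-reporter P. falciparum-infected RBCs (2% hematocrit, 0.05% parasitemia final) with test compounds; endpoint luminescence.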
Cycloheximide cs: counter-screen hit for Shiga toxin inhibitors, cycloheximide; cell reporter, cycloheximide protein synthesis inhibition counterscreen; max response, %; 12% of 300,000 active; AID 2314; in the data active = max response mostly above about 13%, no sharp cut-off; inactive = mostly below about 14%; note: read at 38.3 µM for the half of the compounds with a filed dose; 0% is about no effect
NS1 inh: influenza NS1 inhibition; Potency, µM (titrated, usually from 46.1 µM), without a hit: at the top dose activity, positive = more growth; 0.4% of 270,000 active; calls by dose curve; note: potency is the fitted concentration of half-maximal effect; actives are rising curves; nearly all actives have a fitted effect of over 50% in size
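OD600 was taken as the measure of yeast growth restored by compound in an NS1-expressing S. cerevisiae strain. Cells had been washed out of glucose medium and diluted 1:100 into galactose -URA medium, pH 6.0.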
FBPA Giardia inh: Giardia lamblia aldolase inhibition. 0.71% of 290,000 active. A8B2U2. purified Giardia FBPA. Potency, µM (series often up to 59.6 µM), without a hit: top-dose activity, negative = inhibition, hits mostly inhibitors. AID 2451; note: potency is the fitted concentration of half-maximal effect; % is set by controls: 0 for no effect and ±100 for the full control effect; nearly all actives have a fitted effect of over 55% in size
Target sequence (A8B2U2 whole entry, looked up): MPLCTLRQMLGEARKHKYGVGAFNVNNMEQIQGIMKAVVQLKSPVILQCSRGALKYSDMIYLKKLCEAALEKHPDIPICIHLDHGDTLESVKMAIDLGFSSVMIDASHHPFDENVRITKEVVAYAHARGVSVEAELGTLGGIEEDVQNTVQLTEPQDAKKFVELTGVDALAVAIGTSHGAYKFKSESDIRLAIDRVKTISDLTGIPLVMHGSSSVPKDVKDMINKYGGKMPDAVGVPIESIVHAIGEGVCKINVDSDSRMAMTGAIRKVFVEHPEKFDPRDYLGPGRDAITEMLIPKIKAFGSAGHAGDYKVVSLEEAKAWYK
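40 nM FBPA preincubated 10 min at RT with compound (up to 57.5 uM final), then substrate plus GAPDH/TPI/NAD/arsenate coupling and diaphorase/resazurin added. Fluorescence read after 20 min at RT, 525/598 nm.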
Pf growth 48h: inhibits P. falciparum growth in the first generation, 48 h | P. falciparum luciferase growth in erythrocytes, 48 h | Potency, µM (series often up to 28.7 µM), without a hit: at the highest dose activity change, negative = inhibition, actives largely listed as inhibitors | 5.9% of 310,000 active | AID 504832; note: potency is the fitted concentration of half-maximal effect; % is set by controls: 0 for no effect and ±100 for the full control effect
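Firefly luciferase activity from engineered P. falciparum reports growth; inhibitors lower the luminescent signal. Cultures contained 2% hematocrit erythrocytes at 0.1% final parasitemia.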
* hit, by the source's call; i = inactive; ? = inconclusive; . = no result shown; + = active, no number; [ ] = dose if it differs, or a comment. Unless noted, calls come from the whole dose curve; as a rule, active = well fitted curve in the direction sought with a large enough effect; inconclusive = small, poorly fitted or top-dose-only effect, or another doubt; inactive = no such curve, though single readings can be large; an effect the other way counts as inactive or inconclusive.

SMILES	Shiga toxin inh	Pf growth 96h	Cycloheximide cs	NS1 inh	FBPA Giardia inh	Pf growth 48h
CCOC(=O)Cn1ccc(-c2ccccc2)c(C#N)c1=O	8.7	22.5%	1.4	-1.5%	4.4%	-3.9%
COCC(=O)N1CCC2(CC1)CCN(c1ccccc1)CC2	.	.	.	.	0.6%	.
COC(=O)[C@@]1(Cc2ccccc2)[C@H]2c3cc(C(=O)N4CCCC4)n(CC4CC4)c3C[C@H]2CN1C(=O)c1ccccc1	.	.	.	.	0.1%	.
CCN=c1scc(C)n1/N=C/c1ccsc1	104.4*	2.4%	46.8*	-5.7%	-12.7%	131.1%
CCOc1ccc(NC(=O)NC23CC4CC(CC(C4)C2)C3)cc1	34.2	9.0%	14.9*	-31.4%	-4.0%	-16.5%
COc1ccc(/C=N/N=C2/CC(C)(C)Cc3n[nH]c(=O)cc32)cc1	36.2*	i	19.4	.	?	-19.5%
Cc1nc2ccccc2c2oc(C(=O)N3CCCC(C)C3)cc12 (centres undefined)	12.8	28.3%	14.8*	-22.3%	-1.8%	-3.9%
CC[C@H]1NC(=O)c2cc(S(N)(=O)=O)c(Cl)cc2N1	.	-23.1%[12.8 µM]	.	.	-0.9%[21.7 µM]	-16.0%[12.8 µM]
COCCNC(=O)c1ccc(CN2CCc3ccccc3C2)cc1	-1.6	?	-4.0	4.0%	-1.8%	2.1%
COc1cc(C)nc(NCc2ccccc2)n1	8.3	?	9.4	2.6%	1.4%	3.4%
COc1ccc(Cn2c(C3CC3)nc3ccc(NC(=O)c4ccco4)cc3c2=O)cc1	46.9	2.08µM*	23.9	-35.7%	-1.2%	2.94µM*
COc1ccc(-c2cc3ccc(OCC(C)=O)cc3oc2=O)cc1OC	27.4*	75.2%	24.8*	1.3%	-6.8%	114.1%
Cn1c(SCc2c(F)cccc2Cl)nnc1-c1cccs1	68.3*	?	27.8*	-9.9%	-3.9%	-22.8%
O=[N+]([O-])c1cc(CN2CCOCC2)c2cccnc2c1O	5.6	-16.1%	10.2	.	14.5%	4.15µM*
C=CCOC(=O)C1=C(C)OC(N)=C(C#N)C1c1ccc(OC)c(CSc2ccccn2)c1 (centres undefined)	-8.7	4.6%	1.6	3.2%	-10.0%	4.8%
C/C(=N\NC(=S)Nc1ccccc1)c1c(O)n(C)c(=O)n(C)c1=O	+	7.4%	42.3*	9.8%	-6.6%	36.1%
CCOC(=O)Cc1csc(N/N=C/c2ccc(Cl)cc2)n1	53.2*	102.8%	30.7*	2.6%	-1.8%	101.3%
O=C(CNS(=O)(=O)c1cccs1)Nc1ccc2c(c1)OCCO2	90.2*	-14.7%	43.4*	6.2%	-9.8%	65.1%
CCOC(=O)c1ccc(N2Cc3ccccc3C2=NC(=O)c2ccncc2)cc1	58.4*	?	28.4*	.	-3.1%	?
CCCCNC(=O)CC(C(=O)N1CCc2ccccc21)n1ccnc1 (centres undefined)	25.7	21.3%	-4.9	6.9%	3.4%	.
CC(C)(CNC(=O)c1cccc(S(=O)(=O)Nc2ccc(Br)cc2)c1)N1CCOCC1	.	?	.	.	.	-28.3%
Cc1cc(NC(=O)CCl)on1	10.9	?	1.2	.	-18.7%	10.4µM*
COc1ccccc1CC(=O)NNC(=O)c1cccs1	-6.3	0.262µM*	1.0	1.9%	-0.9%	17.0%
Cc1ccc2nc(NC(=O)c3ccc(-c4nc5ccccc5s4)s3)sc2c1	86.3*	163.7%	50.6*	25.1%	3.1%	132.0%
COc1ccc(C(=O)Nc2ncccc2C)cc1S(=O)(=O)N1CCOCC1	.	53.9%	.	.	.	22.1%
SMILES	Shiga toxin inh	Pf growth 96h	Cycloheximide cs	NS1 inh	FBPA Giardia inh	Pf growth 48h
CCOC(=O)c1cc2c(s1)-c1ccccc1CC2	67.3*	39.0%	36.6*	-5.9%	3.9%	46.2%
CC(=O)Nc1ccc(N2CCCCC2)cc1	23.8	26.2%	11.5	2.8%	0.0%	13.6%
CCCNC(=O)c1nc2ncc(Br)cn2n1	-13.4	13.1µM*	-6.6	-2.5%	2.2%	25.9%
Cc1cc(C)c2c(N)c(C(=O)Nc3cccc(C)c3C)sc2n1	7.8	25.7%	11.5*	3.0%	-3.1%	1.6%
COc1ccc(C(=O)c2sc(Nc3cccc(OC)c3)c(C(=O)Nc3cccc(C)c3C)c2N)cc1	-13.6	11.7µM*	1.4	13.3%	3.8%	.
CS(=O)(=O)N1CCC2(CCN(c3ccccc3)CC2)CC1	.	.	.	.	9.7%	.
c1ccc(N2CCN(c3nc4ccccc4n4nnnc34)CC2)cc1	27.8*	-10.8%	37.7*	22.2%	6.0%	?
CCOC(=O)C1CCN(c2ccccc2CN2CCN(c3ccccc3OCC)CC2)CC1	-3.3	?	-3.3	4.8%	4.2%	?

Source: PubChem BioAssay
